# Assay results published in ChEMBL document CHEMBL3988442, “University of Dundee, Small-Polar-MMV Screening Library” (2021).
# In all, about 69,000 compounds went through this assay and about 1,000 (1.4%) showed an effect of 50% or more. Only a selection was taken, and strong results are over-represented in it overall.
# Test system: Leishmania donovani
# Assay: Leishmania intramacrophage assay
# Assay type: functional, organism-based
# Design: scale not given: in the data most compounds retested in dose-response had high values
structure (smiles),measurement,setting,value
Cc1nccc([C@H]2C[C@@H]3CCN(C(=O)c4c(C)noc4C)C[C@H]3O2)n1,Percent Effect,"30.3 µM, […]",16.88%
Cc1ccccc1OCCSc1nnc(CC2CCS(=O)(=O)C2)n1C (stereo unspecified),Percent Effect,"30.3 µM, […]",22.12%
COCc1cc(N2CCOC(c3ccc(F)cc3)C2)ncn1 (stereo unspecified),Percent Effect,"30.3 µM, […]",-18.01%
COCc1cc(N2CCOC(c3ccc(Cl)cc3)C2)ncn1 (stereo unspecified),Percent Effect,"30.3 µM, […]",15.44%
COCc1cc(N2CCOC(c3ccc(Cl)c(Cl)c3)C2)ncn1 (stereo unspecified),Percent Effect,"30.3 µM, […]",54.26%
COc1ccc(-c2nc(CN3CCCC(OC)C3)c(C)o2)c(F)c1 (stereo unspecified),Percent Effect,"30.3 µM, […]",76%
CCCOC1CCCN(Cc2nc(-c3ccc(F)cc3F)oc2C)C1 (stereo unspecified),Percent Effect,"30.3 µM, […]",-16.44%
COCc1ncn(Cc2nc(-c3ccc(OC)cc3F)oc2C)n1,Percent Effect,"30.3 µM, […]",-35.79%
COc1cccc(CN(C(=O)Nc2nncs2)C2CCC(O)CC2)c1 (stereo unspecified),Percent Effect,"30.3 µM, […]",1.528%
O=C1NC2(CCN(C(=O)c3ccnnc3)CC2)CC1c1ccccc1 (stereo unspecified),Percent Effect,"30.3 µM, […]",21.04%
CCCN1CCC(Cc2noc(-c3ncccc3C)n2)CC1,Percent Effect,"30.3 µM, […]",17.75%
CCCN1CCC(Cc2noc(-c3cccnc3OC)n2)CC1,Percent Effect,"30.3 µM, […]",57.42%
COC(=O)c1cccc(-c2nc(CC3CCN(C)CC3)no2)c1,Percent Effect,"30.3 µM, […]",10.91%
CC(=O)c1ccccc1-c1nc(CC2CCN(C)CC2)no1,Percent Effect,"30.3 µM, […]",87.64%
CCCN1CCC(Cc2noc(-c3cc4cccnc4nc3C)n2)CC1,Percent Effect,"30.3 µM, […]",32.81%
CN1CCC(Cc2noc(-c3cccc4c3OCC4)n2)CC1,Percent Effect,"30.3 µM, […]",31.67%
CSCc1noc(CNC(=O)C2CCN(C3CCCCC3)CC2)n1,Percent Effect,"30.3 µM, […]",24%
Cc1noc(C)c1CN(C)c1ncnc2ccccc12,Percent Effect,"30.3 µM, […]",12.67%
CC(Cn1cc(Br)cn1)C(=O)Nc1ccc(Cl)cn1 (stereo unspecified),Percent Effect,"30.3 µM, […]",-88.88%
CC(C)c1nc(C2CCCN(C(=O)CCn3cncn3)C2)no1 (stereo unspecified),Percent Effect,30 µM,13.68%
O=C(Cc1ccc(F)cc1)NCCNc1cc(N2CCCC2)ncn1,Percent Effect,"30.3 µM, […]",-9.653%
CCN1CC(COC(=O)c2ccc(N(C)C)cc2F)CC1=O (stereo unspecified),Percent Effect,"30.3 µM, […]",23.8%
CCN1CC(COC(=O)c2ccc(Br)cc2F)CC1=O (stereo unspecified),Percent Effect,"30.3 µM, […]",87.43%
CCN1CC(COC(=O)c2cc(Br)ccc2F)CC1=O (stereo unspecified),Percent Effect,"30.3 µM, […]",-7.569%
COc1ccccc1CC(=O)N1CCCC1Cn1nc(C)cc1C (stereo unspecified),Percent Effect,"30.3 µM, […]",13.95%
O=C1O[C@@H]2CN(Cc3cccc(O)c3)C[C@@H]2N1CCCN1CCOCC1,Percent Effect,"30.3 µM, […]",8.802%
CCOc1ccc(Cl)c(C(=O)NC)n1,Percent Effect,30 µM,10.53%
O[C@@H]1C[C@@H](c2nc(-c3ccccc3)no2)N(CC2CCCCC2)C1,Percent Effect,"30.3 µM, […]",18.41%
CCn1ccc(CN(C)C(=O)CSc2nnc(N)s2)n1,Percent Effect,"30.3 µM, […]",54.38%
COc1ccc(CN(C)C(=O)CSc2nnc(N)s2)c(OC)c1OC,Percent Effect,"30.3 µM, […]",28.05%
COc1ccnc(CN(C)C(=O)CSc2nnc(N)s2)c1,Percent Effect,"30.3 µM, […]",23.55%
CC(C(=O)N1CCCCC1)N1CCN(c2ncc(Cl)cn2)CC1 (stereo unspecified),Percent Effect,"30.3 µM, […]",6.463%
Cc1cc(S(=O)(=O)N2CCC(S(C)(=O)=O)C2)ccc1F (stereo unspecified),Percent Effect,"30.3 µM, […]",24.83%
CS(=O)(=O)C1CCN(S(=O)(=O)c2ccc(F)c(F)c2)C1 (stereo unspecified),Percent Effect,"30.3 µM, […]",54.9%
CS(=O)(=O)C1CCN(S(=O)(=O)c2ccc(F)c(F)c2)CC1,Percent Effect,"30.3 µM, […]",-2.266%
O=C(NCc1ccccn1)N1CC=C(c2ccccc2)CC1,Percent Effect,"30.3 µM, […]",1.233%
Cc1nc(CCN)cc(N2CCOc3ccc(Cl)cc3C2)n1,Percent Effect,"30.3 µM, […]",63.66%
Cc1nc(C2CCNCC2)cc(N2CCOc3ccccc3C2)n1,Percent Effect,"30.3 µM, […]",38.29%
Cc1nc(N)nc(N2CCOc3ccc(CO)cc3C2)c1C,Percent Effect,"30.3 µM, […]",-5.312%
Cc1nc(C2CCN(C)CC2)cc(N2CCOc3ccc(Cl)cc3C2)n1,Percent Effect,"30.3 µM, […]",85.22%
Cc1nc(CCN)cc(N2CCC(O)(c3ccc(Cl)cc3)CC2)n1,Percent Effect,"30.3 µM, […]",77.75%
Cc1nc(CN)cc(N2CCC(O)(c3ccc(Cl)cc3)CC2)n1,Percent Effect,"30.3 µM, […]",-13.57%
Cc1nc(CCN)cc(N2CCC(O)(c3ccccc3)C2)n1 (stereo unspecified),Percent Effect,"30.3 µM, […]",11.63%
CCN(C)CC(=O)N1CCC(c2cc(N3CCOCC3)nc(C)n2)CC1,Percent Effect,"30.3 µM, […]",-5.475%
COc1ccc(C(=O)N2CCN(c3cc(CCN)nc(C)n3)CC2)cc1,Percent Effect,"30.3 µM, […]",0.4639%
COc1cc2nc(NCCNS(C)(=O)=O)cc(C)c2cc1OC,Percent Effect,"30.3 µM, […]",-28.24%
O=C(O)C(F)(F)F.O=C(O)C(F)(F)F.c1csc(CN2CCCC3(COCCN(Cc4c[nH]nn4)C3)C2)c1 (stereo unspecified),Percent Effect,"30.3 µM, […]",14.23%
Cc1ccccc1C1(C(=O)N2CCOC(C)C2)CCOCC1 (stereo unspecified),Percent Effect,"30.3 µM, […]",-3.571%
Cc1nc(CN(C)C2CCN(Cc3ccc(C(N)=O)cc3)C2)no1 (stereo unspecified),Percent Effect,30 µM,31.74%
Cc1cccc(S(=O)(=O)NC(=O)CN(C)Cc2ccccc2)c1,Percent Effect,"30.3 µM, […]",14.38%
Cc1ccccc1[C@@H]1CN(Cc2ccc(C(F)(F)F)nc2)C[C@H]1C(=O)O,Percent Effect,"30.3 µM, […]",13.27%
Fc1ccc(OCCNC2CCN(Cc3ccncc3)CC2)c(F)c1,Percent Effect,"30.3 µM, […]",39.31%
N#Cc1ccc(NC2CCN(Cc3ccccn3)CC2)c(F)c1,Percent Effect,"30.3 µM, […]",-12.41%
Fc1ccc(OCCNC2CCN(Cc3ccccn3)CC2)c(F)c1,Percent Effect,"30.3 µM, […]",52.55%
CCN1CCN(CC(O)c2ccc(OC(F)(F)F)cc2)CC1 (stereo unspecified),Percent Effect,"30 µM, 30.03 µM",18.61%
O=C1CC2(CCN(C(=O)C3CCCCC3)C2)Nc2ccccc2N1 (stereo unspecified),Percent Effect,"30.3 µM, […]",29.44%
Cc1nc(CO[C@H]2CN(C(=O)c3cnoc3C)[C@@H]3COC[C@H]23)cs1.O=C(O)C(F)(F)F,Percent Effect,"30.3 µM, […]",6.994%
CCOCC(O)CN1CCN(C(=O)c2cc(C)ccc2F)CC1 (stereo unspecified),Percent Effect,30 µM,-8.817%
COCCOCC(=O)NC(C#N)c1cccc(Cl)c1Cl (stereo unspecified),Percent Effect,"30.3 µM, […]",-18.55%
CCOCC1c2c(ncn2C(C)C)CCN1C(=O)C1CC1 (stereo unspecified),Percent Effect,"30.3 µM, […]",23.55%
CN(C)CC(=O)N1CCC2(CCc3ccc(-c4ccncc4)cc32)CC1.O=C(O)C(F)(F)F.O=C(O)C(F)(F)F,Percent Effect,"30.3 µM, […]",33.01%
Cc1ccc2c(c1)C1(CC2)CCN(c2nncs2)CC1,Percent Effect,"30 µM, 30.03 µM",8.524%
c1cc(-c2ccc3c(c2)CCC32CCN(c3nncs3)CC2)co1,Percent Effect,"30.3 µM, […]",-6.512%
O=C(O)C(F)(F)F.c1cc(-c2ccc3c(c2)CCC32CCN(c3nncs3)CC2)ccn1,Percent Effect,"30.3 µM, […]",73.19%
c1cc(-c2ccc3c(c2)C2(CC3)CCN(c3nncs3)CC2)ccn1,Percent Effect,"30.3 µM, […]",59.16%
O=C(O)C(F)(F)F.c1cncc(-c2ccc3c(c2)C2(CC3)CCN(c3nncs3)CC2)c1,Percent Effect,"30 µM, 30.03 µM",47.88%
